Sampled rows, rich in hits. Any-hit rate of the full collection: about 1.4%.
KCNH2 WT inh – inhibitors of human wildtype KCNH2 potassium channel | U2OS, BacMam KCNH2, thallium flux FluxOr; hits give low values | 340,000 tested, 0.37% active | activity change, % at 1.84 µM | Q12809;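 active means maximum activity change below -70%; inconclusive means maximum activity change between -70% and -50%; inactive means maximum activity change above -50%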; further: on the % scale 0 is the no-effect control and ±100 the full control effect
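U2OS cells were transduced with wild-type KCNH2 virus (2.03 x 10^8 / mL) for 4 h at room temperature, then cultured overnight at 37 C. Thallium flux was read with FluxOr dye. Rate constants were normalized to DMSO controls.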
RXFP1 agonist – activates the human relaxin receptor RXFP1 | Q9HBX9 | HEK293T-RXFP1 cAMP TR-FRET, 30 min; response scale: percent of porcine relaxin response, buffer zero | Potency, µM (top dose mostly 57.5 µM), for inactives: top-dose activation, hits mostly activators | 370,000 tested, 0.3% active | AID 2676; further: potency means the concentration at half of the fitted maximal effect; on the % scale 0 is the no-effect control and ±100 the full control effect; nearly all actives have a fitted effect of over 60% in size
Target sequence (Q9HBX9 whole entry, looked up): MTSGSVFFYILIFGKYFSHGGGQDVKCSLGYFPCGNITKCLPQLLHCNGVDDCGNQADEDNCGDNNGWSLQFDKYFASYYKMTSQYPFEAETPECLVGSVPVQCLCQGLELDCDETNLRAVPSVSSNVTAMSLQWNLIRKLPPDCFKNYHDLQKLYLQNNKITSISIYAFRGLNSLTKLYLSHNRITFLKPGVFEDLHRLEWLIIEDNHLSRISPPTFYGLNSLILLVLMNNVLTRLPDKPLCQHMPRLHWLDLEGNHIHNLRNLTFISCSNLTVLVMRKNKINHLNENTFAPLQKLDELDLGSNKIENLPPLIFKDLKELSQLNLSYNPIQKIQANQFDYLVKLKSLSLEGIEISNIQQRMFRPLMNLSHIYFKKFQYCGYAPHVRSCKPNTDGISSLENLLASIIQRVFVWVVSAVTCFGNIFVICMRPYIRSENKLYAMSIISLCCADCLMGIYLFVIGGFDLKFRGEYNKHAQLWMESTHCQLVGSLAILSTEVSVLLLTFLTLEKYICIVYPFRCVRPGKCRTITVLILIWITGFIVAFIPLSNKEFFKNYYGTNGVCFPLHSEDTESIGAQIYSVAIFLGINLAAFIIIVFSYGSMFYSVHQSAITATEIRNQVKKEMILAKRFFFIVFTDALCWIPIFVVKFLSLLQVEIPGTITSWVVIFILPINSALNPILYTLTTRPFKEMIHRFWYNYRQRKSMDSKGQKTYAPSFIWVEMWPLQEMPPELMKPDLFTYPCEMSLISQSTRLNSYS
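cAMP rise read by TR-FRET after 30 min, 37C compound exposure (up to 58 uM) in RXFP1-transfected HEK293 cells with Ro 20174 present. EC50 from Hill-equation fits, with 29 nM porcine relaxin as 100% and buffer as basal.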
KCNH2 3.1 block – KCNH2 3.1 (human) potassium channel inhibition. activity change, % (tested at about 1.8 µM). 340,000 tested, 0.95% active. AID 720553. U2OS KCNH2 3.1, thallium flux FluxOr; hits give low values;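 active means maximum activity change below -70%; inconclusive means maximum activity change from -70% to -50%; inactive means maximum activity change above -50%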;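 further: thallium influx rate constant from kinetic fluorescence after stimulation buffer; on the % scale 0 is the no-effect control and ±100 the full control effect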
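Thallium flux via FluxOr fluorescence (Red40 quencher, 45 min loading) in U2OS cells virally expressing the KCNH2 3.1 isoform (1.77 x 10^8 /mL virus, overnight at 37 C). Rate constants from 2-min kinetic reads post-stimulation, normalised to positive and negative controls.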
PTHR1 ag – agonists of human PTHR1 parathyroid hormone receptor; HEK293 GP2 PTHR1 cells, GloSensor cAMP luminescence, 1 h; Potency, µM (highest dose often 115 µM), inactives show top-dose activation, usual class: activators; AID 743266; 410,000 tested, 0.075% active; further: potency means the concentration at half of the fitted maximal effect; nearly all actives have a fitted effect of over 55% in size
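HEK-293-derived GP2 cells expressing PTHR1 and a GloSensor cAMP reporter, 3,000/well, plated overnight, given luciferin plus IBMX (each 0.5 mM as added) for 1 h at 37 °C, then compound for 1 h at 37 °C. Luminescence was read after 15 min at room temperature.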
Glioma ERSR ind – inducers of ER stress response in human glioma cells; U87-MG GRP78 promoter luciferase reporter, 16 h; Potency, µM, for inactives: at the highest dose activation, most hits filed as activators; 420,000 tested, 0.02% active; further: potency means the concentration at half of the fitted maximal effect; series mostly up to about 76 µM; % of control where 0% means no effect; nearly all actives have a fitted effect of over 35% in size
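Stably transfected U87-MG glioma cells carrying a GRP78-based luciferase sensor; 16 h compound incubation. Luminescence end-point read 10 min after Bright-Glo addition at room temperature.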
RXFP1 antagonist – blocks the human relaxin receptor RXFP1; 350,000 tested, 0.59% active; activity change, negative = inhibition, % at 57.5 µM; HEK293-RXFP1, relaxin-stimulated cAMP HTRF, 30 min; hits give low values; Q9HBX9;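 active means activity change of -60% or lower, but not beyond a set lower limit; inconclusive means change between -60% and -40%, or beyond the set limit; inactive means change above -40%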; further: on the % scale 0 is the no-effect control and ±100 the full control effect
Active calls of the source: *; i = inactive; ? = inconclusive; . = not tested or not shown; [ ] = remark or other dose. Unless noted, the call rests on the fitted dose curve; in most records, active means well fitted curve in the direction sought with a large enough effect; inconclusive means small, poorly fitted or top-dose-only effect, or another doubt; inactive means no such curve, though single readings can be large; an effect the other way counts as inactive or inconclusive.

SMILES	KCNH2 WT inh	RXFP1 agonist	KCNH2 3.1 block	PTHR1 ag	Glioma ERSR ind	RXFP1 antagonist
O=C(c1ccco1)N(CCCN1CCOCC1)c1nc(-c2ccc(Cl)cc2)cs1	9	1%	-15	-6%[57.5 µM]	-1%	6
O=C(/C=C/c1ccc(F)cc1)NCCCN1CCN(CCCNC(=O)/C=C/c2ccc(F)cc2)CC1	-43	-1%	-92*	-21%	-2%	-15
O=C(NCC(=O)N1CCN(c2ncccn2)CC1)c1ccc(F)cc1	-15	2%	29	i	1%	-14
COC(=O)c1ccc(NC(=O)CCOc2ccccc2)cc1	9	1%	-8	-7%	4%	13
Cc1ccc(C(C)C)c(OCC(=O)Nc2nc3c(s2)CCCC3)c1	.	-1%	.	i	-2%	-85*
COc1cccc(C(=O)NCCCNC(=O)c2cccc(OC)c2)c1	-6	1%	-1	i	-1%	2
CCn1c2ccccc2c2cc(CN3CCN(Cc4cc(OC)c(O)c(OC)c4)CC3)ccc21	.	3%	.	-13%	-3%	-67*
CC1CN(CCOc2ccc([N+](=O)[O-])cc2)CC(C)O1 (stereo unspecified)	40	1%	-6	i	-3%	7
O=C(NCCc1ccccc1)c1cccc(S(=O)(=O)NCc2ccccc2)c1	-4	0%	0	i	0%	-8
CCOc1ccccc1N(C)C(=O)C1CCN(S(=O)(=O)c2cccc3nonc23)CC1	1	1%	3	-24%	-4%	-6
CCCCc1ccc(NC(=O)CSc2nc(=O)n(CCN(CC)CC)c3c2CCCC3)cc1	13	2%	-19	i	-4%	-16
CN(CCc1ccccc1)C(=O)c1ccc(NC(=O)Cc2ccc(NC(=O)C3CCN(C(=O)C4CC4)CC3)cc2)cc1	3	.	-73*	-31%	5%	.
Cc1ccc(-n2ncc(C(=O)N3CCN(c4ccc(Cl)cc4)CC3)c2C2CCN(C(=O)OC(C)(C)C)CC2)c(C)c1	.	-4%	.	-23%	-3%	-4
Cc1ccc(S(=O)(=O)c2nc(-c3ccco3)oc2N2CCC(C)CC2)cc1	0	-4%	12	-47%	-1%	-63*
O=C(CN1C(=O)C2CCCCC2C1=O)Nc1ccccc1N1CCCC1 (stereo unspecified)	3	-1%	-1	-12%	-2%	-99*
COc1ccccc1NCCC(=O)OCC(=O)Nc1ccccc1Cl	-106*	.	-210*	-6%	-3%	-24
COc1ccc(N(Cc2cc3cccc(C)c3[nH]c2=O)S(C)(=O)=O)cc1	-25	0%	-82*	i	-4%	-5
CCOc1ccc(CN2C(=O)C(=O)c3cccc(C)c32)cc1OC	.	1%	.	-12%	-7%	5
O=C(Oc1cccc(/C=N/Nc2nc(Nc3ccccc3)nc(N3CCOCC3)n2)c1)c1ccco1	1	0%	-41	i	3%	-10
COc1cccc(CN(C)C(=O)c2cccc(S(=O)(=O)N3CCN(c4ccc(F)cc4)CC3)c2)c1OC	0	0%	-159*	-26%	0%	3
O=C(NC1CC1)c1sc2cc(Cl)ccc2c1Cl	-2	0%	-14	-4%	-1%	-8
CSc1nc2ccccc2n1Cc1c(Cl)cccc1Cl	-20	2%	-186*	i	-5%	-18
O=C(NCCN1CCN(c2ccccc2)CC1)Nc1ccc(Cl)cc1	53	1%	-3	-18%	-7%	-19
Cc1cccc(-c2cc3nc4c(c(N5CCOCC5)n3n2)CCCC4)c1	-2	-1%	7	i	2%	-15
CCOC(=O)c1ccc(NC(=O)Nc2ccc3c(c2)OCCO3)cc1	-76*	0%	25	i	-4%	-29
SMILES	KCNH2 WT inh	RXFP1 agonist	KCNH2 3.1 block	PTHR1 ag	Glioma ERSR ind	RXFP1 antagonist
CCN1CCN(c2ccc(S(=O)(=O)N3CCCCC3)cc2NC(=O)/C=C/c2ccc(OC(F)F)cc2)CC1	-90*	-3%	-80*	-21%	-7%	8
O=C(CSc1ccccc1C(=O)O)NCC1CCCCC1	-10	2%	4	-13%	3%	-10
COc1ccc(C2c3c(-c4ccccc4O)n[nH]c3C(=O)N2Cc2ccco2)cc1 (stereo unspecified)	4	1%	-16	-4%	-3%	-28
Fc1ccc(Nc2nc3nonc3nc2Nc2cccc(C(F)(F)F)c2)cc1	.	0%	.	-37%	-7%	-74*
COc1ccc(N2CCN(Cc3nc(N)nc(Nc4ccc(C)c(Cl)c4)n3)CC2)cc1	31	1%	-73*	-13%[57.5 µM]	-2%	-28
CCOC(=O)N1CCc2c(sc(NC(=O)CN3CCOCC3)c2C(=O)Nc2ccccc2)C1	14	2%	-8	i	-2%	0
O=C(CN1CCCC1)Nc1ccccc1Sc1ccc(Cl)cc1	10	1%	-90*	-14%	-3%	-9
CCCCOc1ccc(-c2c(C(=O)Nc3ccccc3)c(C)[nH]c(=S)c2C#N)cc1	-7	22µM*	-22	i	3%	28
COc1ccccc1CNC(=O)c1cc(S(=O)(=O)N2CCCC2)cn1C	-9	0%	-6	i	-2%	-5
Cc1cc(NCCCn2ccnc2)n2ncc(-c3ccc(Cl)cc3)c2n1	-2	1%	-73*	-67%[57.5 µM]	0%	10
COc1ccccc1C1CCCN1Cc1nc(-c2ccc(C)s2)oc1C (stereo unspecified)	-1	0%	4	-13%	-3%	-65*
CCn1c(CC(=O)Nc2ccccc2)nnc1SCC(=O)NC1CCCC1	-2	3%	9	i	-1%	3
CCOC(=O)c1c(N)n(CC(C)NC(=O)C2CC2)c2nc3ccccc3nc12 (stereo unspecified)	.	4%	.	.	.	.
O=C(Nc1ccc(Cl)cc1)c1nc[nH]c1C(=O)N1CCc2ccccc2C1	.	2%	.	-14%	-4%	.
CCCCC1=CC2=C(c3ccco3)C(=O)C(C)(OC(=O)c3ccc(OC)cc3)C(=O)C2=CN1CC(C)C (stereo unspecified)	17	16µM*	-1	-4%	-3%	.
CC(C)(CC(=O)OCC(=O)Nc1ccccc1F)CC1=NS(=O)(=O)c2ccccc2N1	-6	-2%	15	-53%	-3%	?
COc1ccc(C(C)C)cc1S(=O)(=O)NCCCn1ccnc1	1	-1%	-8	-18%	-3%	-63*
c1ccc(CN(CC2=NCCN2)c2ccccc2)cc1	8	-1%	-19	-11%	-4%	-6
CC1CCCCN1S(=O)(=O)c1ccc(N(C(=O)c2cnccn2)C(C(=O)NC2CCCCC2)c2cccs2)cc1 (stereo unspecified)	-71*	3%	7	i	-1%	9
CCN(C(=O)CN1CCN(c2cccc(Cl)c2)CC1)c1c(N)n(Cc2ccccc2)c(=O)[nH]c1=O	-10	1%	-4	i	-2%	-4
CCOC(=O)C(C)On1c(-n2nc(C)cc2C)nc2ccccc2c1=O (stereo unspecified)	-3	1%	-24	-19%	-5%	-2
Nc1ncc(CCN2CCOCC2)c(-c2ccc(F)cc2)n1	-121*	0%	-11	i	-1%	8

Screens deposited in PubChem by National Center for Advancing Translational Sciences (NCATS).
